Test [1] in a line: inhibitors of TNFa-induced NFkB p65 translocation, primary screen, imaging, HUVEC, MLSMR starter and 10KST1 sets (AID 438;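 active means inhibition above 20% together with a positive visual image hit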;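 further: compound added about 3h40 before a 20 min TNFalpha stimulation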;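 on inhibition: signal is the nuclear over cytoplasmic p65 intensity ratio per well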). To be noted: HUVEC TNFa-induced p65 nuclear translocation; cell count: measured here: nuclei count (cytotoxicity indicator), at 2.08 µM; inhibition: at 2 µM, stronger effect = higher value, 0% TNFa-plus-vehicle, 100% no-TNFa wells.
Test [2] in a line: reduction of polyQ htt aggregates in cells – imaging, exon1htt(103Q)mCFP cells, high-content imaging, primary screen (AID 483).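 Further: compound exposure lasted 3 days before fixation.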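 On nuclei count: percent of the per-plate median nuclei count of sample wells.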 Particulars: exon1htt(103Q)mCFP cell line, aggregate imaging, at 2 µM; inhibition of aggregation: stronger effect = higher value; nuclei count: measured here: cell count, toxicity.
Test [3] is described as follows: endothelial E-selectin expression blockers – imaging, HUVEC, immunofluorescence, MLSMR starter and 10KST1 sets, primary screen (AID 487;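 active means visually confirmed hit in the image check and inhibition above 20%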;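 on inhibition: signal is fraction of cell area covered by stained E-selectin grains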;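 on nuclei count: 100% = median nuclei count of all wells on the same plate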). Particulars: HUVEC TNFalpha-induced E-selectin immunofluorescence imaging, at 2 µM; inhibition: stronger effect = higher value; nuclei count: measured here: cell number, toxicity.
The target of test [4] is Voltage-gated potassium channel subunit beta-2 (Rattus norvegicus) (UniProt P62483). The experiment in a line: inhibitors of rat Kvbeta2 reductase activity – biochemical, NADPH fluorescence, primary screen (AID 622;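 active means fluorescence slope higher than the sample average by over 3 SD, cut at about -0.22 in these data, passing the limit was not always enough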;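 further: slope of raw intensity against log time taken from 70 to 1610 s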). Particulars: recombinant KvBeta, 4-cyanobenzaldehyde reduction, at 10 µM, stronger effect = higher value.
The target is the same in test [5]. The experiment in a line: enhancers of rat Kvbeta2 NADPH turnover – biochemical, NADPH fluorescence, primary screen (AID 623;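 active means NADPH fluorescence slope more negative than the mean of all samples by about 3 SD, 99.7% confidence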;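 further: fluorescence intensity change per second fitted from 20 to 320 s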). To be noted: Recombinant KvBeta, NADPH fluorescence decrease slope, 10 min; at 10 µM; stronger effect = lower value.
In test [6] the target is Alpha-2C adrenergic receptor (Homo sapiens) (UniProt P18825). The experiment in a line: compounds altering alpha2C-coupled GIRK flux – cell-based, HEK293 alpha2C/GIRK1/2, thallium flux, primary screen (AID 624;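 active means fluorescence slope after compound addition differing from the mean of all screened samples at 99.7% confidence, in either direction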;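 further: slope of fluorescence ratio to pre-addition baseline per second over 15 to 24 s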). To be noted: thallium flux BTC fluorescence, at 10 µM, actives lie on both sides.
A short description of test [7]: blockers of RIG-like receptor reporter activation – cell-based, Sendai virus stimulus, luciferase, 10K MLSCN set, TLR/RLR signaling modifier project, primary screen (AID 602276;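 active means inhibition at or above 50% at 10 µM; inactive means inhibition below 50%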;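 further: firefly luciferase from ISG56 promoter only with Renilla not read in this screen; 0% = Sendai virus plus DMSO and 100% = medium plus DMSO without virus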). To be noted: HEK293 RL24 IRF3 luciferase reporter, at 10 µM, stronger effect = higher value. A general note: A reporter such as luciferase makes a cellular process visible.
Test [8] is described as follows: TLR3 IRF3 reporter activation blockers – cell-based, poly I:C stimulus, luciferase, 10K MLSCN set, primary screen (AID 602277;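 active means inhibition of the reporter signal at or above 50%; inactive means inhibition below 50%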). To be noted: HEK293-TLR3 RL24 IRF3 luciferase reporter, at 10 µM, stronger effect = higher value.

Activity calls are given as the source filed them.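 How the source made its calls, unless noted: active means visual image review flags a hit and inhibition of aggregation exceeds 20%; inconclusive means visual hit but inhibition at or below 20%; inactive means no hit on visual image review.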

Chain of Voltage-gated potassium channel subunit beta-2 (Rattus norvegicus) (P62483 whole entry, looked up): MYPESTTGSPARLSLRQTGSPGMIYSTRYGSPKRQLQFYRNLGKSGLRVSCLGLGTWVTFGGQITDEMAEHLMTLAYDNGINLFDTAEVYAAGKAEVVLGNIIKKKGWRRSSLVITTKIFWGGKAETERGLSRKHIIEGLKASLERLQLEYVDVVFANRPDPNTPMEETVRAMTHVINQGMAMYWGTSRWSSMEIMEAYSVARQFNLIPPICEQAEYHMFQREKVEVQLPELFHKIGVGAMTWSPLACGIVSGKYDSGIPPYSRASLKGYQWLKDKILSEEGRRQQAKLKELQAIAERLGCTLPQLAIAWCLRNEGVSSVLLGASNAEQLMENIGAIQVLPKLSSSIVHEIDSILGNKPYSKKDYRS
Chain of Alpha-2C adrenergic receptor (Homo sapiens) (P18825 whole entry, looked up): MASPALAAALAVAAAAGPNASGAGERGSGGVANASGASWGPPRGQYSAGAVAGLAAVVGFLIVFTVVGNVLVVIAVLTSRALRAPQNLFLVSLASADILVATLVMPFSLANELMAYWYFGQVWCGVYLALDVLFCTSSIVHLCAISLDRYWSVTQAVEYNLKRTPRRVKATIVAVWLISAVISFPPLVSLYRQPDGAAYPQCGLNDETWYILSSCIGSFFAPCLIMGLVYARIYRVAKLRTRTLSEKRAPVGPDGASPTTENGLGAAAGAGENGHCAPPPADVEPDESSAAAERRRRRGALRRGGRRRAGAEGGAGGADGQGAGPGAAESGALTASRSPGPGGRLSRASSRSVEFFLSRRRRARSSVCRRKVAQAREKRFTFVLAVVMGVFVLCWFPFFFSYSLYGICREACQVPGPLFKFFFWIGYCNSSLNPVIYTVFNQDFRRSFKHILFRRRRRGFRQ

For orientation: inhibition means the change of the read-out against control, counted positive when it falls. Consider `C=CCN(C(=O)CNS(=O)(=O)c1ccccc1)C(C(=O)NCCOC)c1ccncc1` (centres undefined), for which the cell count in test [1] came to 543. Moreover, the inhibition in test [1] is -18.3% (inactive); in test [3] it was 7.6% (inactive); in test [7], 11% (inactive); in test [8], 5.34% (inactive). The inhibition of aggregation in test [2] was 18.4% (inactive). Also, the nuclei count turned out to be 93.8% in test [2] and 80.2% in test [3]. Besides, the fluorescence slope in test [4] was -0.478 (inactive). Besides, the NADPH fluorescence slope in test [5] is 3.8e-06 (inactive). Further, in test [6], the slope was 0.00567 (inactive).

For the compound `S=c1[nH]nc(-c2ccco2)n1-c1cccc2ccccc12`, the cell count in test [1] amounted to 390. Also, the inhibition was 1.5% (inactive) in test [1], -181% (inactive) in test [3], -23.7% (inactive) in test [7] and -8.5% (inactive) in test [8]. Also, the inhibition of aggregation in test [2] was -1.8% (inactive). The nuclei count in test [2] was determined as 111%; in test [3], 104%. The fluorescence slope in test [4] is -0.526 (inactive). In test [5], the NADPH fluorescence slope is 3.2e-05 (inactive). The slope in test [6] is 0.00555 (inactive).

As to `CCOC(=O)c1nnn(CC(=O)Nc2cccc(F)c2)c1C(=O)OCC`, the cell count in test [1] was found to be 581. The inhibition in test [1] is -7.9% (inactive); in test [3] it was -41.8% (inactive); in test [7], 3.63% (inactive); in test [8], 12.6% (inactive). Further, the inhibition of aggregation in test [2] is 8.9% (inactive). Besides, the nuclei count in test [2] came out at 124%; in test [3] it was 112%. Besides, the fluorescence slope in test [4] was -0.6 (inactive). In addition, the NADPH fluorescence slope in test [5] is -1.1e-05 (inactive). The slope in test [6] is 0.00821 (inactive).

Turning to `C=CCn1c(SCc2cccc(C#N)c2)nnc1-c1ccccc1O`, the cell count in test [1] stood at 658. Also, the inhibition is -2.3% (inactive) in test [1], -18.9% (inactive) in test [3], 27.6% (inactive) in test [7] and 46% (inactive) in test [8]. Moreover, in test [2], the inhibition of aggregation was 5.6% (inactive). Besides, the results for the nuclei count in test [2] and in test [3] were 102% and 110%, respectively. The fluorescence slope in test [4] is -0.574 (inactive). In test [5], the NADPH fluorescence slope is 1.6e-05 (inactive). In test [6], the slope was 0.00698 (inactive).

For the compound `COCCn1nnnc1CN1CCC(Cc2ccccc2)CC1`, the cell count in test [1] amounted to 513. The inhibition in test [1] is -16.4% (inactive); in test [3] it was -71.7% (inactive); in test [7], 12.6% (inactive); in test [8], 13.6% (inactive). Further, the inhibition of aggregation in test [2] is -12.1% (inactive). In addition, the nuclei count in test [2] was determined as 113%; in test [3], 96.1%. In test [4], the fluorescence slope was -0.484 (inactive). Also, the NADPH fluorescence slope in test [5] is -6.1e-05 (inactive). The slope in test [6] is 0.00482 (inactive).

Consider `COc1cccc(NC(=O)C2CCCN2C(=O)Nc2cccc(F)c2)c1` (centres undefined), for which, in test [1], the cell count is 584. Further, the inhibition in test [1] was -15.1% (inactive); in test [3] it was -62.2% (inactive); in test [7] it was 9.51% (inactive); in test [8], 8.88% (inactive). Besides, in test [2], the inhibition of aggregation is -3.6% (inactive). Besides, the nuclei count in test [2] was determined as 86.9%; in test [3] it was 111%. Further, in test [4], the fluorescence slope is -0.512 (inactive). In addition, the NADPH fluorescence slope in test [5] was -5.6e-05 (inactive). The slope in test [6] was 0.00468 (inactive).

For `COc1ccc(-n2c(=O)c3c4c(sc3n3cnnc23)CC(C)CC4)cc1` (centres undefined), the cell count in test [1] was 370. Moreover, the inhibition was 0.2% (inactive) in test [1], -108% (inactive) in test [3], 23.9% (inactive) in test [7] and 2.31% (inactive) in test [8]. The inhibition of aggregation in test [2] was -5.1% (inactive). Further, the values for the nuclei count in test [2] and in test [3] were 80.3% and 116%, respectively. For the same compound, in test [4], the fluorescence slope is -0.46 (inactive). For the same compound, in test [5], the NADPH fluorescence slope was -4.9e-05 (inactive). Further, in test [6], the slope is 0.00768 (inactive).

Regarding `COc1cc(C)nc(N2CCCC(C(=O)Nc3cccc(Cl)c3Cl)C2)n1` (centres undefined), the cell count in test [1] amounted to 395. Moreover, the inhibition in test [1] is 3.6% (inactive); in test [3] it was -0.7% (inactive); in test [7], 4.19% (inactive); in test [8], 21.4% (inactive). Also, the inhibition of aggregation in test [2] was -14.9% (inactive). In addition, the nuclei count in test [2] was 109%; in test [3], 103%. In test [4], the fluorescence slope was -0.467 (inactive). In test [5], the NADPH fluorescence slope was -2.4e-05 (inactive). In addition, in test [6], the slope is 0.00338 (inactive).

Turning to `CC(=O)Nc1c(C(=O)O)[nH]c2ccccc12`, the cell count in test [1] came out at 463. Further, the inhibition in test [1] was -9.1% (inactive); in test [3], -46.4% (inactive); in test [7], 0.607% (inactive); in test [8], 19.4% (inactive). Besides, the inhibition of aggregation in test [2] is -7.5% (inactive). Also, the values for the nuclei count in test [2] and in test [3] were 96% and 104%, respectively. Moreover, the fluorescence slope in test [4] was -0.367 (inactive). For the same compound, in test [5], the NADPH fluorescence slope was -2e-05 (inactive). Further, in test [6], the slope was 0.00513 (inactive).

On to `Cc1occc1-c1nnc(SCC(=O)N2CCc3ccccc32)o1`, for which the cell count in test [1] came out at 679. Moreover, the inhibition was -1.9% (inactive) in test [1], -7.2% (inactive) in test [3], 5.8% (inactive) in test [7] and 5.93% (inactive) in test [8]. In addition, the inhibition of aggregation in test [2] is 2.9% (inactive). For the same compound, the nuclei count was 73.2% in test [2] and 106% in test [3]. For the same compound, in test [4], the fluorescence slope was -0.478 (inactive). Moreover, the NADPH fluorescence slope in test [5] was 2.9e-05 (inactive). Moreover, the slope in test [6] is 0.00881 (inactive).

For `COC(=O)C1CCN(C(=O)c2sc3nc(-c4ccc(F)cc4)cn3c2C)CC1`, the cell count in test [1] was found to be 654. In addition, the inhibition in test [1] was -6.1% (inactive); in test [3] it was -65.8% (inactive); in test [7] it was 10.2% (inactive); in test [8] it was 3.27% (inactive). In addition, the inhibition of aggregation in test [2] was -14.7% (inactive). Besides, the nuclei count was 105% in test [2] and 120% in test [3]. Also, the fluorescence slope in test [4] was -0.487 (inactive). The NADPH fluorescence slope in test [5] is -4.6e-05 (inactive). Also, in test [6], the slope is 0.00421 (inactive).

With `O=S(=O)(NCc1ccc(Cl)cc1)c1cnc[nH]1`, the cell count in test [1] amounted to 468. Further, the inhibition in test [1] was 5% (inactive); in test [3], -182% (inactive); in test [7] it was -8.39% (inactive); in test [8] it was -18.3% (inactive). Also, the inhibition of aggregation in test [2] was -5.7% (inactive). In addition, the values for the nuclei count in test [2] and in test [3] were 96.7% and 129%, respectively. Also, the fluorescence slope in test [4] is -0.538 (inactive). In test [5], the NADPH fluorescence slope is -2e-05 (inactive). Besides, the slope in test [6] was 0.00614 (inactive).

As for `CCOC(=O)c1cc2c(=O)n3ccccc3nc2n(CC(C)C)c1=NC(=O)c1ccco1`, the cell count in test [1] is 659. Further, the inhibition in test [1] is -13.4% (inactive); in test [3], -49.4% (inactive); in test [7] it was 2.77% (inactive); in test [8] it was 20.4% (inactive). The inhibition of aggregation in test [2] was 6.2% (inactive). Further, the nuclei count came to 96.7% in test [2] and 112% in test [3]. Also, in test [4], the fluorescence slope was -0.532 (inactive). Moreover, the NADPH fluorescence slope in test [5] is -5.6e-06 (inactive). The slope in test [6] is 0.00344 (inactive).

`NC(=O)CSc1cn(CCNC(=O)c2cccs2)c2ccccc12`: the cell count in test [1] stood at 604. Further, the inhibition in test [1] is -1.4% (inactive); in test [3] it was 19% (inactive); in test [7] it was -2.46% (inactive); in test [8] it was 23.4% (inactive). Further, in test [2], the inhibition of aggregation is 7% (inactive). Moreover, the nuclei count turned out to be 84.8% in test [2] and 98.2% in test [3]. For the same compound, in test [4], the fluorescence slope is -0.436 (inactive). The NADPH fluorescence slope in test [5] is -4.5e-05 (inactive). Besides, in test [6], the slope was 0.00564 (inactive).

The record behind these values is PubChem BioAssay.
